Test results: PubChem BioAssay (NCATS)
Results filed as inconclusive are left out. A number with no mark means an inactive call. The source made the active and inactive calls. The call rests on the fitted dose curve; in most records, active means well fitted inhibition curve with a large enough effect; inconclusive means small, poorly fitted or top-dose-only effect; inactive means no such curve, though single readings can be large or run the other way.

system: Zika virus NS2B-NS3 protease (unlinked complex); experiment: Primary screen GU Rhodamine qHTS for Zika virus inhibitors: Unlinked NS2B-NS3 protease assay (AID 1347159); details: Recombinant ZIKV NS2B-NS3 protease, Rhodamine110 substrate fluorescence; series mostly up to 107 µM; activity change, negative = inhibition: at the top concentration; further: nearly all actives have a fitted effect of over 60% in size
Method in brief: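 Unlinked NS2B/NS3, 25 nM; Rhod110 peptide, 1.5 microM; compounds, up to 114 microM. Reaction run 15 min at RT in 10 mM Tris-HCl pH 8.0, 0.01% Tween 20; kinetic fluorescence change fitted with a 4-parameter Hill model.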
On the % scale 0 is the no-effect control and ±100 the full control effect.

Row | SMILES | activity change, negative = inhibition [%]
1 | CS(=O)(=O)c1ccc(-n2nc(C(F)(F)F)cc2-c2ccc(F)cc2)cc1 | 81.9
2 | O=C(Nc1ccc2c(c1)CCN(Cc1ncn[nH]1)C2)c1ccccc1-c1ccc(C(F)(F)F)cc1 | 0
3 | CCNc1nc2c(ncn2[C@H]2C[C@H](O)[C@@H](CO)O2)c(=O)[nH]1 | 0
4 | CCN(CC)CCCCNc1ncc2cc(-c3c(Cl)cccc3Cl)c(NC(=O)NC(C)(C)C)nc2n1 | 54.1
5 | CN(CCCOc1ccc(Cc2ccccc2)cc1)CCC(=O)O | 28.9
6 | O=C(Nc1ccc2[nH]ncc2c1)C1CCC1 | 0

system: Zika virus NS2B-NS3 protease (linked construct); experiment: Primary screen NINDS Rhodamine qHTS for Zika virus inhibitors (AID 1347160); details: purified NS2B-NS3 protease, Rhodamine110 substrate fluorescence; series mostly up to 57.1 µM; activity change, negative = inhibition: at the top concentration; further: nearly all actives have a fitted effect of over 55% in size
Method in brief: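 Single-chain NS2B-NS3 protease, 25 nM, pH 8.0; compounds preincubated 15 min. Activity: Rhodamine110 release from 1.5 microM substrate over 15 min, room temperature, data fitted to 4-parameter Hill.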

Row | SMILES | activity change, negative = inhibition [%] | outcome
7 | CS(=O)(=O)c1ccc(-n2nc(C(F)(F)F)cc2-c2ccc(F)cc2)cc1 | 14 | 
8 | O=C(Nc1ccc2c(c1)CCN(Cc1ncn[nH]1)C2)c1ccccc1-c1ccc(C(F)(F)F)cc1 | -3.52 | 
9 | CCNc1nc2c(ncn2[C@H]2C[C@H](O)[C@@H](CO)O2)c(=O)[nH]1 |  | inactive
10 | CCN(CC)CCCCNc1ncc2cc(-c3c(Cl)cccc3Cl)c(NC(=O)NC(C)(C)C)nc2n1 | 88 | 
11 | CN(CCCOc1ccc(Cc2ccccc2)cc1)CCC(=O)O |  | inactive; activator
12 | O=C(Nc1ccc2[nH]ncc2c1)C1CCC1 |  | inactive
